According to PubChem BioAssay (NCI):
This is part of a sample that, as a whole, favours compounds with a hit. Of some 79,000 tested, about 15% had one in any assay. No stated cut-off is given here; in the data, active means growth inhibition above about 70%; inactive means the rest.

How the values were obtained:
[1] = NCI Yeast Anticancer Drug Screen. Data for the rad50 strain (AID 155);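 further: 0% = growth of vehicle-only cultures of the same strain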; conditions: S. cerevisiae rad50 strain growth inhibition; at 50.0 µM; active compounds read high
How it was run: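 Growth of the mutant yeast was measured after compound exposure and referenced to vehicle-treated cultures.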

[2] = NCI Yeast Anticancer Drug Screen. Data for the mec2-1 strain (AID 157); conditions: S. cerevisiae mec2-1 strain, at 50.0 µM, active compounds read high
How it was run: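 Cells of the genetically defined mec2-1 yeast strain are incubated with test compound. Inhibition of growth is calculated against vehicle-treated controls.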

[3] = NCI Yeast Anticancer Drug Screen. Data for the sgs1 mgt1 strain (AID 161);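 further: 0% = growth of cultures given vehicle only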; conditions: S. cerevisiae sgs1 mgt1 strain, at 50.0 µM, active compounds read high
How it was run: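 Mutant yeast exposed to compound; growth scored against vehicle-only wells.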

[4] = NCI Yeast Anticancer Drug Screen. Data for the cln2 rad14 strain (AID 165);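 further: 0% = growth equal to vehicle treated cultures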; conditions: S. cerevisiae cln2 rad14 strain, at 50.0 µM, active compounds read high
How it was run: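 The screen exposed genetically defined yeast (cln2 rad14) to test compounds and scored growth inhibition relative to vehicle-treated controls.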

[5] = NCI Yeast Anticancer Drug Screen. Data for the bub3 strain (AID 167); conditions: S. cerevisiae bub3 mutant strain, at 50.0 µM, active compounds read high
How it was run: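 Whole-cell yeast assay. The mutant strain was incubated with compounds, and growth inhibition was determined by comparison with vehicle-treated cells.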

[6] = NCI Yeast Anticancer Drug Screen. Data for the mlh1 rad18 strain (AID 175); conditions: S. cerevisiae mlh1 rad18 strain growth inhibition; at 50.0 µM; active compounds read high
How it was run: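 Compound-treated yeast growth, normalised to vehicle controls. Strain bears defined DNA repair mutations.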

Measured: growth inhibition

COc1ccc2nccc(C(=O)CCC3CCN(C(=O)c4ccc([N+](=O)[O-])cc4)CC3C(CBr)CCBr)c2c1 (stereo unspecified)
inactive: [1] 16.7% | [2] 6.35% | [3] 26.6% | [4] -1.85% | [5] 6.2% | [6] 34.2%

COc1ccccc1NC(=O)N(C)Cc1ccc(Cl)cc1
inactive: [1] 11.3% | [2] 18.6% | [3] 18.9% | [4] 3.75% | [5] 47.1% | [6] 33.1%

C=CCC(O)c1ccc2c(c1)OCO2 (stereo unspecified)
inactive: [1] -1% | [2] 13.3% | [3] -9.8% | [4] -40% | [5] -4.25% | [6] 10.1%

O=C(Nc1cc(C(F)(F)F)ccc1Cl)c1ccccc1F
inactive: [1] 17.1% | [2] 29.1% | [3] -6.95% | [4] -9.15% | [5] 34.9% | [6] 18.6%

Fc1ccc(Oc2nc3ccccc3nc2-c2ccccc2)cc1
inactive: [1] -3.35% | [2] 4.5% | [3] -2.15% | [4] 5.55% | [5] -9.4% | [6] 25.7%

C/C=C/c1ccc(OC(C)C(=O)c2ccc3c(c2)OCO3)c(OC)c1 (stereo unspecified)
inactive: [1] -12.4% | [2] -28.9% | [3] 8.8% | [4] -10.5% | [5] 6.7% | [6] -7.05%

COC(=O)c1ccc(OC(=O)Nc2ccc(C)cc2)cc1
inactive: [1] -7.15% | [2] -9.6% | [3] -8.45% | [4] -9.4% | [5] 13.6% | [6] -6.6%

CC(=O)c1c(-c2ccc(Cl)cc2)c(C#N)c(=S)n(C2OC(CO)C(O)C(O)C2O)c1C (stereo unspecified)
inactive: [1] -2.85% | [2] -6.3% | [3] 6.15% | [4] 14.8% | [5] -5.15% | [6] 12.2%

Cc1cc(C)n(-c2ccncc2[N+](=O)[O-])n1
inactive: [1] 7.55% | [2] 17.9% | [3] -2.45% | [4] -13.8% | [5] 9.05% | [6] 0.2%

C=CCOC(=O)/C=C/C
inactive: [1] 7% | [2] 2.7% | [3] -4.05% | [4] -11.3% | [5] -2.55% | [6] -1.35%

CCOC(=O)C(Cl)Cc1ccccc1 (stereo unspecified)
inactive: [1] 4.75% | [2] 13.4% | [3] 13.4% | [4] 5.45% | [5] -5.15% | [6] 1.9%

COc1ccccc1/C=N\NC(=O)c1ccccc1O
inactive: [1] 13.2% | [2] 11.6% | [3] 11.8% | [4] 21.5% | [5] 41% | [6] 11.3%

CC1OC(=O)c2cc3ccccc3cc2O1 (stereo unspecified)
inactive: [1] -8% | [2] -6.15% | [3] 5.95% | [4] -31.1% | [5] -19.2% | [6] -0.45%

O=CN(CCO)CCO
inactive: [1] -1.6% | [2] 1.25% | [3] -3.5% | [4] 11.1% | [5] 7.35% | [6] -4.2%

C[C@H]1S[C@H](c2c(F)cccc2F)n2c1nc1ccccc12
inactive: [1] 9.5% | [2] -10.6% | [3] 43.8% | [4] -0.25% | [5] 26.6% | [6] 35%

Cc1cc(C)c(CCC(=O)O)c(C)c1
inactive: [1] 6.95% | [2] 4.8% | [3] -0.3% | [4] 6.6% | [5] -7.1% | [6] -1.25%

COc1cc(/C=C/c2ccnnc2)cc(OC)c1OC
inactive: [1] -9.2% | [2] 15.3% | [3] 16.8% | [4] -0.35% | [5] 15.3% | [6] -34.6%

O=P(Nc1ccc(Cl)cc1)(Nc1ccc(Cl)cc1)N1CCCCC1
inactive: [1] 23% | [2] -45.1% | [3] 5.8% | [4] -21% | [5] 19.9% | [6] 9.2%

C=C(C)C(=O)Oc1ccccc1-c1ccccc1
inactive: [1] 2.55% | [2] -10.2% | [3] -5.5% | [4] 15.6% | [5] 2.65% | [6] -26.5%

C/C(CC(O)(C(F)(F)F)C(F)(F)F)=N\NC(N)=S
inactive: [1] -30.1% | [2] -14.7% | [3] -12.9% | [4] 9.55% | [5] 7.1% | [6] -9.3%

C=CCNC(=S)Nc1cccc(OC(=O)Nc2ccc(Cl)c(Cl)c2)c1
inactive: [1] -16.4% | [2] -11.2% | [3] -18.4% | [4] -23.1% | [5] 1% | [6] -12.4%

CCOc1ccc(N=C2NC(=O)C(CC(=O)Nc3ccc(Cl)cc3Cl)S2)cc1 (stereo unspecified)
inactive: [1] 15% | [2] 15.3% | [3] -7.4% | [4] -51.9% | [5] -6% | [6] 27.2%

CC(=O)Nc1ccc(S(=O)(=O)Oc2noc3ccc(Br)cc23)cc1
inactive: [1] -8.35% | [2] -8.05% | [3] -23% | [4] -4.5% | [5] -3.95% | [6] 2.4%

Cc1cc(=O)c2cc([N+](=O)[O-])ccc2[nH]1
inactive: [1] 6.05% | [2] 6.35% | [3] -9.7% | [4] -5.95% | [5] 5.85% | [6] -2.65%

CS[C@]12C(=O)C[C@@]3(C)[C@@H](CC[C@]3(O)C(=O)CO)[C@@H]1CCC1=CC(=O)CC[C@@]12C
inactive: [1] -2.2% | [2] -24% | [3] -15.9% | [4] 28.7% | [5] -54.8% | [6] -20.4%

CCCCCCOCC(=O)OC
inactive: [1] 10.2% | [2] -9.6% | [3] -1.55% | [4] 8.35% | [5] 9.2% | [6] -2.85%

O=C(Nc1cccc2ccccc12)OCC1CC1
inactive: [1] -4% | [2] 22.8% | [3] -4.55% | [4] -6.2% | [5] -34.9% | [6] -4.4%

COc1ccccc1Nc1nc(NNC(=O)Cc2ccccc2)nc(NNC(=O)c2ccncc2)n1
inactive: [1] 27.4% | [2] 36.2% | [3] 25.3% | [4] 17.6% | [5] 22.7% | [6] 25.6%

N#C/C(=C\n1c(=S)[nH]c2ccc([N+](=O)[O-])cc21)c1cccc(Cl)c1
inactive: [1] -25.2% | [2] -13.9% | [3] -34.1% | [4] 3.75% | [5] -2.45% | [6] -11.2%

Nc1cccc(-c2nc3ccccc3[nH]2)c1
inactive: [1] -21.9% | [2] -26.4% | [3] -17.8% | [4] -9.2% | [5] -20.2% | [6] -14.6%

CC(=O)OCC1OC(Nc2[nH]c(=O)n(C)c(=O)c2C(=O)CCl)C(OC(C)=O)C(OC(C)=O)C1OC(C)=O (stereo unspecified)
inactive: [1] 5.15% | [2] 18.5% | [3] 2.45% | [4] -2.55% | [5] -3.8% | [6] -4.15%

CCOC(=O)C1C(=O)CC(C)(O)C(C(=O)OCC)C1c1ccc(N(C)C)cc1 (stereo unspecified)
inactive: [1] -32.7% | [2] -15.7% | [3] -3.6% | [4] -37% | [5] -1.4% | [6] -10.2%

C=C[C@@]1(C)CC2CC[C@]3(C)C(C)=CC(=O)CC3[C@]2(C)CC1O (stereo partly specified)
inactive: [1] 6.9% | [2] 3.3% | [3] 22.7% | [4] -20.3% | [5] 13% | [6] 10.4%

CN(N=O)C(N)=NC(=O)c1ccccc1
inactive: [1] 11.4% | [2] 10% | [3] 20.9% | [4] -20.6% | [5] -16.1% | [6] -35.3%

O=C(c1nc2ccc(Cl)cc2[nH]c1=O)C(O)c1ccc2c(c1)OCO2 (stereo unspecified)
inactive: [1] -10.9% | [2] -10.2% | [3] -3.85% | [4] 21.1% | [5] -13.2% | [6] 5.2%

CC1=CC2=NC(=O)C(c3ccccc3)C(=O)N2C=C1 (stereo unspecified)
inactive: [1] -1.05% | [2] -27.4% | [3] -9.95% | [4] 12.8% | [5] 7.5% | [6] -19.8%

Nc1ccc(N(C(=O)c2ccccc2)C(=O)c2ccccc2)c(-c2ccccc2)c1
inactive: [1] 19.9% | [2] 8.95% | [3] 6.15% | [4] 3.35% | [5] 11.1% | [6] 22.9%

C=CCc1cc(C(=O)O)ccc1OC
inactive: [1] -36.4% | [2] -23.6% | [3] -16.1% | [4] -1.7% | [5] -30.4% | [6] -13.9%

O=c1cc(NC(c2ccccc2)c2ccccc2)[nH]c(=O)[nH]1
inactive: [1] -5.25% | [2] 22.1% | [3] 8.95% | [4] -10.4% | [5] 19.1% | [6] 27.6%

C1CCc2nc3c(nc2C1)CCCC3
inactive: [1] 9.75% | [2] 1.6% | [3] 1.7% | [4] -9.65% | [5] -0.5% | [6] 7%

Cc1ccc(C(C(=O)O)c2ccc(C)cc2)cc1
inactive: [1] 45.5% | [2] 2.25% | [3] 44.9% | [4] 27.4% | [5] 22.1% | [6] 29.2%
